In article PMC12864922, “TDP-43 directly inhibits mRNA accumulation in neurites through modulation of mRNA stability”:
The full ranking holds about 9,900 sequences; the median of “r (bound/input frequency ratio)” is about 0.7, and the highest 2% start at about 6.5. Only a selection was taken, and the highest values are over-represented in it overall.

B1: ENSMUSG00000042529.499|Kcnj12 (ssRNA)
RNA: GGGAGUUCUACAGUCCGACGAUCGCUUCGAUAUCCGCAUGCUACUGGACCAUGUACAGGGCUCCCUGGGGCUUGUCCUCAGGGGCAGAGAAGGACAUGGUGGCAGCAGCACUGAGAACAGGAGCAUGGCCUCUCUCAGACCCCAGGGCAGUCAUUCAGUCUUUUCCAUGGACACUCCCCACCGCUCCACAUACUGCCUCCGCCUCAUUCUUGGGCUCUUCCUGCCUUGCUGUCUUUCCUUCCACACAGAAGCACCAAGCAUCAUCCAUUCCCAUAGGCAAGCCCAGGGCACUCCCAGAGCUCCCUCUUGCGGUCGCACUAGUGUGGAAUUCUCGGGUGUCAAGG
B2: ENSMUSG00000061578.701|Ksr2 (ssRNA)
RNA: GGGAGUUCUACAGUCCGACGAUCGCUUCGAUAUCCGCAUGCUAUACUCCCAGAUCUGGGGUGAUCUCUUGAGGUGCCUUCCUGUAGUCUCUUGUGUCAUCUUCUUCUAAGACCACUAAUAACACCGCCUUUCUCCUUGAUCCGGGCCUCAGACCUCUUCAGAGAUUCUUUCUCUGAAUGUACGUGGGGGACUCCAACAGAUGUUGGGAGAAGACUCAAUAUGAGCAUACGGGGUCAUUGUUCAAUCCUGUAUCAAGACCUUGGAGUUGUCUAAGGCUGUGGGUUUUAAAUACCUGCUGCAGGCCUCUUGCGGUCGCACUAGUGUGGAAUUCUCGGGUGUCAAGG
B3: ENSMUSG00000032194.16|Kank2 (ssRNA)
RNA: GGGAGUUCUACAGUCCGACGAUCGCUUCGAUAUCCGCAUGCUACAGCCACAAGCCACGCAUCAAACCGUCCCUCCUCCAUCCCUCUGUCCCAUUCUGCCUCGGCAUUCCUCAGCCCCUGAACUUCCCUGAGGGAGCCCUGACAUCUACCAGGCUCAAGCUCCUGGAAGCCUUUCCCAGCACCCUGGGUUCAAAGCCAGAAAGCCAAGCUACAUUCUCCUCCCAGUUGGCACCAGUUGACAACGCCUUGGGUGUGGGUUUCUUGUAAAGAACAUAGAGAACAAUCAGCCGGCAAUUAUGGGAGGCUCUUGCGGUCGCACUAGUGUGGAAUUCUCGGGUGUCAAGG
B4: ENSMUSG00000034801.130|Sos2 (ssRNA)
RNA: GGGAGUUCUACAGUCCGACGAUCGCUUCGAUAUCCGCAUGCUAGGCACUGAGAGGAGCCAGCGCUCGAGGGCGUUCUCACGCCUGACUGAUAGAUACCUUUUUAGGGUGAUGAACUUACACAGAUGCAGAAGAUAUGGGGUGGUGGUCCUGGGUUUUAACCCUCUGACCGUCUUCUAGCUUCUAAUUUUGUUUGGUUUUUACAUCUAGGAGACUUAGGAAUAAUACCCACUGUUCUUAAACUCUUUGAGACCAUGUCUUAAAUGUCAGUAUUUGCUGCUGAAGACAAAAACGGAAAAUAGAAUCUCUUGCGGUCGCACUAGUGUGGAAUUCUCGGGUGUCAAGG
B5: ENSMUSG00000031028.491|Tub (ssRNA)
RNA: GGGAGUUCUACAGUCCGACGAUCGCUUCGAUAUCCGCAUGCUACACCCUUUUAAAUGAACAUGGGGUGGUGAUGGUGCCUUAACAAUCUUGACACUAAGGUGAAGCAAGCAAGUAAGGUGUGUGCCUCUGGGAAGACAGGAGUCGGAAGCCAAGGUGUGUGGCAACAGUCUGGAAGAGAGCUUUUGGUAAUCAUACCGUCUUCAGUGACAAGGCAACAAUGCUGUAAAGUGGGUUUGUUUGGUUUUGUUUUUUCUUUCUCUUUUAUGGAAAUGGCAGGUCUAUUUGCCUCAAACGUUAUGUAGCUCUUGCGGUCGCACUAGUGUGGAAUUCUCGGGUGUCAAGG
B6: ENSMUSG00000028439.155|Fam219a (ssRNA)
RNA: GGGAGUUCUACAGUCCGACGAUCGCUUCGAUAUCCGCAUGCUAGCCAUUUCACCCUAGCUCAAAGUCCAGGAGCCAGGCUUCCAGAAAGGCUCUUCAAGAGCAAGCUUAAGGAAAUACAGUGAGCCAAGUGGCUGUAUGAUAUGGUAUGGUAUGGUAUGGUAUGGUAUGGUAUGGUAUGCACAUGUGUGUGCAUGUGUGUGUGCCUGUGUGUGUGCGUGUGCGUGUGUGUAUGUGUGUGCGUGUGUGUGUGUGUGUGUUGUACCCGAGUGUGUGUUGAGCCUAUCUGUCCAGGGAACCAGAUUCUCUUGCGGUCGCACUAGUGUGGAAUUCUCGGGUGUCAAGG
B7: ENSMUSG00000028439.153|Fam219a (ssRNA)
RNA: GGGAGUUCUACAGUCCGACGAUCGCUUCGAUAUCCGCAUGCUACUGUGCCCCAUUGCCAUUUCACCCUAGCUCAAAGUCCAGGAGCCAGGCUUCCAGAAAGGCUCUUCAAGAGCAAGCUUAAGGAAAUACAGUGAGCCAAGUGGCUGUAUGAUAUGGUAUGGUAUGGUAUGGUAUGGUAUGGUAUGGUAUGCACAUGUGUGUGCAUGUGUGUGUGCCUGUGUGUGUGCGUGUGCGUGUGUGUAUGUGUGUGCGUGUGUGUGUGUGUGUGUUGUACCCGAGUGUGUGUUGAGCCUAUCUGUCCACUCUUGCGGUCGCACUAGUGUGGAAUUCUCGGGUGUCAAGG
B8: ENSMUSG00000028439.154|Fam219a (ssRNA)
RNA: GGGAGUUCUACAGUCCGACGAUCGCUUCGAUAUCCGCAUGCUACCCAUUGCCAUUUCACCCUAGCUCAAAGUCCAGGAGCCAGGCUUCCAGAAAGGCUCUUCAAGAGCAAGCUUAAGGAAAUACAGUGAGCCAAGUGGCUGUAUGAUAUGGUAUGGUAUGGUAUGGUAUGGUAUGGUAUGGUAUGCACAUGUGUGUGCAUGUGUGUGUGCCUGUGUGUGUGCGUGUGCGUGUGUGUAUGUGUGUGCGUGUGUGUGUGUGUGUGUUGUACCCGAGUGUGUGUUGAGCCUAUCUGUCCAGGGAACCUCUUGCGGUCGCACUAGUGUGGAAUUCUCGGGUGUCAAGG
B9: ENSMUSG00000058297.516|Spock2|37:41 (ssRNA)
RNA: GGGAGUUCUACAGUCCGACGAUCGCUUCGAUAUCCGCAUGCUAAUCUUACCCCCAGUGUUCCACAGGAGUCGUGACCACCACACAUGGGUGGGCACAGGUCUGCCUUGCUCCAGCCCCCUCCCUUGGUUUCUGUUGGUACCCAUUUGGCUUUUAUCUGCUUUCUGCUUCACCACUAAGUGCGUAGGUGGGGUCUUUUGAUAUCGGCUCCCCAAAGCCCAAGCCCACAGCCCUAGGAGAGAACCAGGGGCCCAUCUUUGACACCUGGGCCAUCACGAGCCCUCCCGCCUGCAGUUGUCCUAGGGCUCUUGCGGUCGCACUAGUGUGGAAUUCUCGGGUGUCAAGG

biological target: TDP-43 (Homo sapiens, UniProt Q13148 1-414); assay: RNA Bind-n-Seq with designed 260-mer pool; 25 mM Tris-HCl, 150 mM KCl, 3 mM MgCl2, BSA (printed 500 mg/mL), 20 units/mL SUPERase IN; pH not stated; 500 nM RNA pool, 1 h, 4 C; TDP-43 5, 50, 500 nM; high values mean tight binding; conditions: protein: recombinant; tags: SBP (GST cleaved off with PreScission; pGEX-GST-SBP)
Outline: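 Duplicate measurements used two independent batches of recombinant SBP-tagged TDP-43, which was captured on streptavidin beads at 5, 50 or 500 nM. The beads were incubated with 500 nM of an in vitro-transcribed 260-nt 3′ UTR oligo pool for 1 h at 4 °C in 25 mM Tris-HCl, 150 mM KCl, 3 mM MgCl2, BSA and SUPERase IN. After washing, biotin elution, reverse transcription, PCR amplification and sequencing, binding was expressed as R: each oligo's normalized read abundance in the bound sample over its abundance in input.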

TDP-43, sequence (Q13148 whole entry): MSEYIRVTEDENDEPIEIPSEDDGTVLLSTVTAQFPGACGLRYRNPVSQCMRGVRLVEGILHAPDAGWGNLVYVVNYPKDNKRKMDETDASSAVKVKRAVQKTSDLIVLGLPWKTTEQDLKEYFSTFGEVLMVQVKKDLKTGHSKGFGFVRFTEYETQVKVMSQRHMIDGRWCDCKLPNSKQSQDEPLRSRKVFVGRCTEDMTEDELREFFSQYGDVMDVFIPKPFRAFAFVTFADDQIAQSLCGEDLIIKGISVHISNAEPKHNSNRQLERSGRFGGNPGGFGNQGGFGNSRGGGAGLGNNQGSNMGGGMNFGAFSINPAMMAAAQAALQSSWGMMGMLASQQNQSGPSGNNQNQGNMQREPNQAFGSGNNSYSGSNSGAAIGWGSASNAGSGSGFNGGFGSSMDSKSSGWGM

Binder | binding signal
B1 | 1.51 R (bound/input frequency ratio)
B2 | 0.292 R (bound/input frequency ratio)
B3 | 1.15 R (bound/input frequency ratio)
B4 | 0.376 R (bound/input frequency ratio)
B5 | 1.97 R (bound/input frequency ratio)
B6 | 7.8 R (bound/input frequency ratio)
B7 | 6.09 R (bound/input frequency ratio)
B8 | 7.96 R (bound/input frequency ratio)
B9 | 0.797 R (bound/input frequency ratio)
